Assay outcomes as filed in PubChem BioAssay.
WT yeast gro inh – growth inhibition of WT yeast, mitochondrial fusion screen | mitochondrial fusion phenotypic screen, WT strain | actives 2.1% (n = 190,000) | inhibition, % at 10 µM; in the data active means inhibition above about 58%; tested in S. cerevisiae
Ins promoter up – MIN6 insulin promoter up-regulation. z-score at 5 µM. MIN6 insulin promoter-GFP reporter, high-content imaging; active compounds read high. actives 0.3% (n = 190,000). AID 1625;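 active means z-score above 3 at 5 µM with at least 500 cells counted in the well; inconclusive means wells under 500 cells, flagged as cytotoxic or low count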
Autophagy mod – autophagy modulation, high-content screen | AID 463193 | MEF GFP-LC3 puncta imaging; test concentration mostly 10 µM | calls only at 10 µM (by protocol) | actives 0.98% (n = 190,000);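 active means percentage of spot-positive cells more than 3 SD above its plate mean, without a fluorescence outlier flag or 80% toxicity; inconclusive means no clear call, values can overlap the other calls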
L major viab – inhibitors of Leishmania major promastigote growth. AID 1063. Leishmania major promastigotes, resazurin fluorescence viability. inhibition, % at 10 µM. actives 9% (n = 200,000); in the data active means inhibition above about 50%;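 further: promastigotes grown with compound for 44 hours at 28 °C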
Insulin prom inh – TRM-6 insulin promoter activity inhibition | inhibition, % at 2 µM | actives 0.9% (n = 130,000) | TRM-6 cells (human fetal islet line), insulin promoter-eGFP reporter, imaging; reporter expression induced with tamoxifen;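 active means inhibition above the mean plus 3 SD, with well images judged a real hit on visual review, cut at about 60% in these data, passing the limit was not always enough; inconclusive means inhibition over the cutoff but images rejected on review; inactive means inhibition not above the cutoff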
L major 1uM – blocks Leishmania major promastigote growth at 1 uM, repeat screen; shares compounds with L major viab; L. major promastigote growth, resazurin fluorescence, 48 h; inhibition, % at 1 µM; actives 13% (n = 1,100); AID 1258;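 active means inhibition above about 50% in both repeat tests, limit read from the data; inconclusive means one repeat under the set limit, the other over it; inactive means both repeats under the set limit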
Each line names hits and unclear results; the compound was inactive in the other large screens (follow-up assays come after a bar, where shown). This is a sample that favours compounds with a hit; in the whole collection about 11% have one here.

CS(=O)(=O)c1ccc(S(=O)CC(=O)OCc2ccccc2)c([N+](=O)[O-])c1 (centres undefined)	L major viab 57 | L major 1uM inactive
O=C(COC(=O)c1ccc(F)cc1F)NC1CC1	none
O=[N+]([O-])c1ccccc1C1Nc2cccc3cccc(c23)N1	L major viab 97 | L major 1uM inactive
CCN(CC)CCn1c2ccccc2c2cnc(N)c(C#N)c21	Autophagy mod active, L major viab 100 | L major 1uM inactive
O=Cc1ccc(Oc2cc(-c3ccccc3)nc(-c3ccccc3)n2)cc1	L major viab 57 | L major 1uM inactive
Cc1[nH]c2ccccc2c1/C=C/C(=O)c1ccncc1	none (no result: WT yeast gro inh, Autophagy mod, L major viab, Insulin prom inh)
c1ccc2c(c1)nc(N1CCOCC1)c1c3ccccc3[nH]c21	L major viab 53 (no result: Insulin prom inh) | L major 1uM inactive
COc1ccc(C(=O)Oc2c(C)occc2=O)cc1OC	none (no result: Insulin prom inh)
CCCCCCCCCCCCCCCC[n+]1ccc(/C=N/O)cc1	WT yeast gro inh 98, Ins promoter up inconclusive, L major viab 100 | L major 1uM 101
CC(C)(C)C1CCc2sc(-c3nnc(CCl)o3)cc2C1 (centres undefined)	WT yeast gro inh 68, L major viab 91 | L major 1uM inactive
COc1ccccc1NC(=O)N1c2ccccc2NC(=O)CC1C (centres undefined)	none (no result: WT yeast gro inh, Autophagy mod, L major viab, Insulin prom inh)
COc1ccc(C(=O)Nc2ccc(NC(=O)c3cnccn3)cn2)cc1	none (no result: Ins promoter up)
CC(C)C(O)(C#CCN1CCCCC1)c1ccccc1 (centres undefined)	L major viab 93 | L major 1uM inactive
COc1cccc(/C=N/NC(=O)c2ccc(-c3ccccc3)cc2)c1O	L major viab 100 | L major 1uM inactive
S=c1sc2c(Cl)ncnc2n1-c1ccccc1	Ins promoter up inconclusive, L major viab 87 | L major 1uM inactive
CC(SCC(=O)NC12CC3CC(CC(C3)C1)C2)C(=O)O (centres undefined)	L major viab 56 | L major 1uM inactive
CCOC(=O)c1ccc(NC(=S)N(CCCN2CCN(C)CC2)Cc2cccs2)cc1	none (no result: Insulin prom inh)
CCOC(=O)N1CCN(c2c(F)cc3[nH]c(=S)[nH]c3c2Br)CC1	Autophagy mod active, L major viab 51 | L major 1uM inactive
Cc1c(-c2ccccc2)c(P(=O)(N2CCOCC2)N2CCOCC2)c2ccccn12	L major viab 55 (no result: Insulin prom inh) | L major 1uM inactive
O=C(O)CSCC(=O)N1CCN(S(=O)(=O)c2ccccc2)CC1	none (no result: Insulin prom inh)
CCc1nc2ccccc2c(C(=O)OCC(=O)NC(=O)c2cccn2C)c1C	none (no result: WT yeast gro inh, Autophagy mod, L major viab, Insulin prom inh)
CC1CC(C)CN(CCCNC(=O)Cn2ncn3cccc3c2=O)C1 (centres undefined)	none
CCNc1ccc(C(=O)N/N=C/c2c(C)nn(-c3ccccc3)c2N2CCCC2)cc1[N+](=O)[O-]	none
O=C(Nc1ccc([N+](=O)[O-])cn1)c1cc(-c2cccc(Cl)c2)nc2ccccc12	none
CC(C)=NOc1nc(N2CCOCC2)nc(N2CCOCC2)n1	none (no result: WT yeast gro inh, Autophagy mod, L major viab, Insulin prom inh)
COc1ccc(C2SCC(=O)N2c2nnc(C34CC5CC(CC(C5)C3)C4)s2)cc1 (centres undefined)	L major viab 98 | L major 1uM inactive
Cc1occc1-c1nc(-c2ccccn2)no1	none (no result: Insulin prom inh)
CC(=O)Nc1cccc(Oc2cc(C#N)c(C#N)cc2N2CCCCCC2)c1	L major viab 61 | L major 1uM inactive
CCCC1C2C(=O)N(c3ccccc3OCC)C(=O)C2ON1c1ccccc1 (centres undefined)	none
CCn1c(N2CCN(S(=O)(=O)c3ccc(Cl)cc3)CC2)nc2ccccc21	L major viab 81 (no result: Ins promoter up, Insulin prom inh) | L major 1uM inactive
NC(=O)c1cc2ccccc2oc1=NCc1ccccc1	none
COc1ccc(CCNC(=O)COC(=O)C23CC4CC(CC(C4)C2)C3)cc1	none
Nc1ccc2nn(-c3ccccc3)nc2c1	WT yeast gro inh 63, L major viab 81 (no result: Insulin prom inh) | L major 1uM inactive
O=c1[nH]c(/C(Cl)=C/c2cccc(C(F)(F)F)c2)nc2cc(Cl)ccc12	none
CCC1=Nc2cc(C(=O)O)ccc2Sc2ccccc21	none
CCC(C)(C)n1nnnc1C(C(C)C)N(Cc1cccnc1)Cc1ccco1 (centres undefined)	none
COc1ccc(-n2c(/C=C3\C(=O)N(C)c4ccccc43)nc3ccccc3c2=O)cc1	none (no result: WT yeast gro inh, Autophagy mod, L major viab, Insulin prom inh)
CC1(CCc2ccccc2)NC(=S)N(c2ccccc2)N1 (centres undefined)	L major viab 70 | L major 1uM inactive
Cc1occc1C(=O)NNC(=O)C1CCCCC1	L major viab 72 | L major 1uM inactive
CC(C)=NN/C(N)=N/C(=S)Nc1ccc(C)cc1	none
CCOC(=O)c1cc(CC)sc1NC(=O)CC1Sc2ccc(C(F)(F)F)cc2NC1=O (centres undefined)	none
Cc1cc(=O)[nH]c(SCC(=O)NN(c2ccccc2)c2ccccc2)n1	none (no result: WT yeast gro inh, Autophagy mod, L major viab, Insulin prom inh)
COC(=O)c1cc(Cl)c(NC(=O)c2ccc(F)cc2)cc1OC	none
O=C(CN1CCc2ccccc2C1)N1CCN(S(=O)(=O)c2ccccc2)CC1	L major viab 90 (no result: Insulin prom inh) | L major 1uM inactive
N#Cc1ccsc1NC(=O)CN1CCN(S(=O)(=O)c2ccccc2C(F)(F)F)CC1	none
CCOc1ccc(Br)cc1S(=O)(=O)Nc1ccccc1N1CCOCC1	L major viab 100 | L major 1uM inactive
O=C(CN1CCCC(O)C1)N1c2ccccc2Sc2ccc(C(F)(F)F)cc21 (centres undefined)	none (no result: Insulin prom inh)
Cc1cccc(NC(=S)NC2CC3CCCC(C2)N3CC(C)C)c1 (centres undefined)	L major viab 95 | L major 1uM inactive
O=C(O)CCCCn1c(SCC(=O)Nc2ccccc2C(F)(F)F)nc2ccsc2c1=O	none
CCNC(=S)NNC(=O)c1cc(-c2cc(C)ccc2C)nc2ccccc12	none (no result: Insulin prom inh)
COC(=O)c1ccccc1N(C)S(=O)(=O)c1cc2c(cc1C)OCC(=O)N2	none (no result: Insulin prom inh)
CCc1ccccc1Nc1nc2ccccc2n1C	L major viab 57 (no result: Insulin prom inh) | L major 1uM inactive
S=C(Nc1ccc(Br)cc1)N1CCCC1	none (no result: Insulin prom inh)
O=C(Nc1ccccc1C(F)(F)F)N1CCC(N2CCCCC2)CC1	none (no result: Insulin prom inh)
Cc1ccc(NS(=O)(=O)c2cc(NC(=O)c3cc4c(s3)CCCC4)ccc2C)c(C)c1	none
CCCCCCCCn1cnc2c(N)c(C)c(C)cc21	WT yeast gro inh 59, L major viab 91 (no result: Ins promoter up) | L major 1uM inactive
NNC(=O)c1sc2cc(C(F)(F)F)cnc2c1-c1ccccn1	none (no result: Insulin prom inh)
Cc1nnc(C)c2c(C)n(C(c3ccccc3)c3ccccc3)c(C)c12	L major viab 100 | L major 1uM inactive
COc1ccc(CCNC(=O)COC(=O)CCC(=O)c2ccc(F)cc2)cc1	none (no result: Insulin prom inh)
CC1=C(C(=O)Nc2ccccc2F)C(c2cccs2)NC(=S)N1 (centres undefined)	none (no result: Insulin prom inh)
CCC1CCCCN1CC(O)Cn1c2ccccc2n2c(=O)cc(C)c(C#N)c12 (centres undefined)	L major viab 81 (no result: Insulin prom inh) | L major 1uM inactive
CCSC1=N/C(=C\c2cccc(F)c2)C(=O)S1	L major viab 60 | L major 1uM inactive
O=c1[nH]c(-c2ccc(Cl)cc2)cs1	none (no result: Insulin prom inh)
